Measured values published in the supplement of paper PMC11219838.

system: Caenorhabditis elegans L1 (N2); assay: survival and reproduction score of C. elegans L1 (0: 0-10 living worms, 1: 11-20, 2: 21-50, 3: >50, 4: overgrown) (score 0-4); higher = more worms, less nematicidal, active = 1 or less; extreme values may be limits of the assay; conditions: 60 µM; 6 days; temperature: 20 °C
How it was run: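 Compound was pinned to a final 60 µM (0.6% v/v DMSO) into 96-well wells, each holding about 20 synchronized C. elegans N2 L1s and E. coli HB101 in liquid NGM. After 6 days of shaking at 200 rpm and 20 °C in sealed plates, the worms in each well were examined. The ordinal readout of survival and reproduction, based on living worms per well, was assessed under a dissection microscope. On this scale 0 meant 0–10 worms and 4 meant overgrown, starved wells, and two biological replicates were averaged.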

Structure (SMILES) | survival and reproduction score
CCOc1ccccc1-c1nc(-c2ccc(F)cc2)no1 | 4 (inactive)
CCCOc1ccc(-c2ccc(-c3nc(-c4ccccn4)no3)cc2)cc1 | 4 (inactive)
COc1cccc(-c2nc(-c3ccccc3)no2)c1 | 1.5 (inactive)
Cc1ccc(-c2nnc(SCC(=O)Nc3ccc(F)cc3)o2)cc1 | 4 (inactive)
CC(Oc1ccccc1)c1nc(-c2ccccn2)no1 (centres undefined) | 4 (inactive)
Cc1cc(C)c(NC(=O)CSc2nnc(-c3ccc(Br)cc3)o2)c(C)c1 | 4 (inactive)
Cc1ccc(SCc2nc(-c3ccccc3)no2)cc1 | 4 (inactive)
Clc1ccc(CSc2nnc(-c3ccccc3)o2)c(Cl)c1 | 4 (inactive)
COc1ccc(CCC(=O)Nc2ccc(-c3noc(COc4ccccc4C)n3)cc2)cc1 | 4 (inactive)
Cc1ccc(-c2nnc(SCc3ccccc3F)o2)cc1 | 4 (inactive)
CCCCC(=O)Nc1ccccc1-c1nc(-c2ccccn2)no1 | 4 (inactive)
O=C(CSc1nnc(-c2ccco2)o1)Nc1cccc(C(F)(F)F)c1 | 4 (inactive)
Cc1ccccc1OCc1nc(-c2cccc(NC(=O)c3ccco3)c2)no1 | 4 (inactive)
COc1ccc(-c2noc(COc3ccccc3)n2)cc1 | 0 (active)
COc1ccc(-c2nc(-c3ccccc3Cl)no2)cc1 | 4 (inactive)
Cc1ccc(-c2noc(-c3ccc(-n4nncc4C)cc3)n2)cc1 | 4 (inactive)
COc1ccc(-c2noc(-c3ccccc3C)n2)cc1 | 0 (active)
O=C(Nc1ccc(-c2noc(-c3ccccn3)n2)cc1)c1cccc(Cl)c1 | 4 (inactive)
c1ccc2cc(-c3nc(-c4ccncc4)no3)ccc2c1 | 0 (active)
